Laboratory results as given in PubChem BioAssay (NCATS).
Inconclusive results are not listed. The source made the active and inactive calls. Unless noted, the call rests on the fitted dose curve; in most records, active means well fitted curve in the direction sought with a large enough effect; inconclusive means small, poorly fitted or top-dose-only effect, or another doubt; inactive means no such curve, though single readings can be large; an effect the other way counts as inactive or inconclusive.

Columns and labels:
[1] = Cytometry Cell-Based qHTS for Inhibitors of the mTORC1 Signaling Pathway in MEF cells (AID 2668);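 further: Tsc2-/- p53-/- mouse embryonic fibroblasts stably re-expressing wild-type Tsc2; percent cells positive for phospho-rpS6 Ser235/236 relative to propidium iodide stain; series mostly up to about 38 µM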
Outline: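 Tsc2-/-, p53-/- MEFs re-expressing WT Tsc2; cpd 24 hrs, 37 degree Celsius; PFA fix, Alexa-488 p-rpS6 (Ser235/236) Ab 2 hrs RT, PI counterstain; Acumen 488nm scan; p-S6/PI ratio → % positive cells; PI count = viability.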

[2] = Validation screen for inhibitors of Lassa infection (AID 463096; calls by dose curve)
[3] = Validation screen for small molecules that induce DNA re-replication in MCF 10A normal breast cells (AID 463097); further: nearly all actives have a fitted effect of over 60% in size
Outline: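 Image-based qHTS: normal breast cells are incubated with compound for 48 hr, stained with Hoechst, and scanned for total nuclear fluorescence. Compounds raising the fraction of nuclei with elevated DNA content count as re-replication inducers.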

[4] = molecular target: Ubiquitin carboxyl-terminal hydrolase 2 (Homo sapiens) (UniProt O75604); assay: qHTS Validation Assay for Inhibitors of Ubiquitin-specific Protease USP2a Using CHOP2 as the Reporter (AID 463106)
Outline: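 Readout was coupled fluorescence (Ex 485/Em 531 nm), read 60 min after adding 25 nM final Ub-CHOP2 and 25 nM reporter substrate. Beforehand, 10 nM final USP2 core had 30 min at RT with compound in pH 8.0 buffer. Curves were fitted after normalization to NEM and flagged for artifacts using time-zero reads.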

[5] = molecular target: DNA polymerase III PolC-type (Bacillus subtilis (strain 168)) (UniProt P13267); assay: qHTS Validation Assay for the Inhibitors of DNA Replication in Gram-Positive Bacteria (AID 485295);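 further: reconstituted holoenzyme with PolC plus beta clamp SSB and primase; PicoGreen fluorescence of double-stranded DNA made on primed circular M13 template; series mostly up to about 57 µM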
Outline: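 First, compound is mixed with the reconstituted replication complex and held at room temperature. Next, circular single-stranded M13Gori with nucleotides starts synthesis. Finally, PicoGreen in EDTA halts the reaction and stains double-stranded product for fluorescence reading.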

[6] = molecular target: Tumor susceptibility gene 101 protein (Homo sapiens) (UniProt Q99816); assay: qHTS Validation Assay for Iinhibitors of HIV-1 Budding by Blocking the Interaction of PTAP/TSG101 (AID 485342; calls by dose curve)
Outline: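 Binding of a FITC-tagged PTAP-motif peptide (50 nM) to the Tsg101 binding domain (10 uM) is monitored by fluorescence polarization. Compounds are pin-delivered before peptide addition, and incubation runs 20 min at room temperature.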

[7] = qHTS Validation Assay to Find Inhibitors of Chronic Active B-Cell Receptor Signaling (AID 485345; active means well fitted curve in the direction sought with a large enough effect in the main read-out, with a control signal flat, not every such curve was filed as active)
Outline: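 Read-out: ratio of filter-corrected green (IkappaBalpha fusion) to red (native) luciferase signal in doxycycline-induced TMD8 cells after 4 h at 37C. Titration spanned 46 uM–3 nM; Data were normalised to basal cells and 10 uM MG-132 wells.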

[8] = molecular target: Beta-2 adrenergic receptor (Homo sapiens) (UniProt P07550); assay: qHTS validation assay of beta-arrestin-biased ligands of beta2-adrenergic receptor (AID 485366)
Outline: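 Compound series up to 46 microM applied to beta2-AR/beta-arrestin Tango cells, 18 hr, 37 degrees C, 5% CO2. Read-out: tTA-driven luciferase luminescence, converted to %Activity; concentration-response curves assigned curve classes.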

[9] = molecular target: ATP-dependent 6-phosphofructokinase (Trypanosoma brucei brucei) (UniProt O15648); assay: qHTS Validation Assay to Find Inhibitors of T. brucei phosphofructokinase (AID 485368)
Outline: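 qHTS format, up to 57 uM. PFK 1.25 nM; F6P 0.5 mM; ATP 0.1 mM; 5 mM MgCl2, 0.01% Tween20, 0.1% BSA; 0.1 M TEA pH 8.0; 45 min RT; ADP-Glo readout; no-enzyme control = full inhibition.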

[10] = Quantitative high throughput screen for delayed death inhibitors of the malarial parasite plastid, 96 hour incubation (AID 488745); further: series mostly up to about 29 µM; nearly all actives have a fitted effect of over 70% in size
Outline: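 Two-generation (96 h) exposure of luciferase-reporter P. falciparum in erythrocytes, 2% hematocrit, 0.1% parasitemia final, 37 C, 5% CO2, RPMI 1640 with 0.5% Albumax. Growth inhibition scored by reduced luminescence.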

[11] = Quantitative high throughput screen for delayed death inhibitors of the malarial parasite plastid, 48 hour incubation (AID 488752); further: nearly all actives have a fitted effect of over 65% in size
Outline: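 Cultures: infected erythrocytes at final 2% hematocrit and 0.1% parasitemia in Albumax-supplemented RPMI. Parasites express integrated firefly luciferase. Incubation with compound lasts 48 h before luminescent detection of remaining reporter activity.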

[12] = molecular target: Thioredoxin reductase 1, cytoplasmic (Rattus norvegicus) (UniProt O89049); assay: qHTS Assay for Substrates of Mammalian Selenoprotein Thioredoxin Reductase 1 (TrxR1) (AID 488772);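 further: series mostly up to about 57 µM; a drop in NADPH fluorescence below the no-compound background marks a TrxR1 substrate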
Outline: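 In this dual-purpose format, potential substrates are identified from the first fluorescence read after selenite addition, not from the 8-minute delta. Rat enzyme is preincubated with NADPH and then with compound at ~22 deg C.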

[13] = molecular target: Thioredoxin reductase 1, cytoplasmic (Rattus norvegicus) (UniProt O89049); assay: qHTS Assay for Inhibitors of Mammalian Selenoprotein Thioredoxin Reductase 1 (TrxR1) (AID 488773); settings: Potency: inhibition;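 further: drop in NADPH fluorescence over an 8 min run after selenite addition; series mostly up to about 57 µM; nearly all actives have a fitted effect of over 40% in size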
Outline: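 Inhibition is scored from the loss of NADPH fluorescence between first and last reads of an 8-min kinetic run. Selenite (400 uM) was the substrate, added after 15 min compound preincubation at room temperature.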

[14] = molecular target: Flap endonuclease 1 (Homo sapiens) (UniProt P39748); assay: qHTS Validation Assay for the Inhibitors of Human Flap endonuclease 1 (FEN1) (AID 488816)
Outline: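 qHTS format: compounds and 10 nM FEN1 incubated 15 min at room temperature before adding 50 nM substrate. Cleavage followed by reads at 0 and 15 min; normalized data fitted to a four-parameter Hill curve.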

[15] = molecular target: M-phase phosphoprotein 8 (Homo sapiens) (UniProt Q99549); assay: qHTS Validation Assay for Inhibitors for MPP8 Chromodomain Interactions with Methylated Histone Tails (AID 488949);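 further: 50 nM MPP8 with 50 nM peptide preformed then compounds added for 30 min; AlphaScreen signal from MPP8 chromodomain bound to biotinylated H3K9me3 peptide; top concentration of the series differs between compounds; nearly all actives have a fitted effect of over 55% in size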
Outline: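 50 nM MPP8 + 50 nM b-H3K9me3 peptide, PBS pH 7.4/0.01% Tween-20, 30 min RT; + cpd 30 min RT; + AlphaScreen donor/Ni-chelate acceptor beads 10 ug/mL final, 30 min dark; luminescence read.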

[16] = molecular target: Chromobox protein homolog 1 (Homo sapiens) (UniProt P83916); assay: qHTS Validation Assay for Inhibitors of HP1-beta Chromodomain Interactions with Methylated Histone Tails (AID 488953);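 further: loss of AlphaScreen luminescence from HP1-beta binding biotinylated H3K9me3 peptide; series mostly up to about 110 µM; nearly all actives have a fitted effect of over 50% in size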
Outline: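 Compounds pinned into a preassembled complex of HP1-beta and trimethyl-K9 histone H3(1-18) biotin peptide (50 nM each; PBS pH 7.4, 0.01% Tween-20). After 30 min, bead-based AlphaScreen detection followed.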

[17] = molecular target: Methanococcus maripaludis chaperonin (MmCpn) (UniProt Q6LX38); assay: High-Throughput Screening for Modulators of Cytosolic Chaperonin Activity: MmCpn Primary Screen (AID 488978);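 further: 50 nM MmCpn enzyme hydrolysing 30 µM ATP at 37 °C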
Outline: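 Steps: chaperonin 50 nM final; add compound, 5 min RT; start with ATP, 30 uM final; hold 10 min at 37C; add ADP Transcreener HTRF reagent, 5 min; read ex 320, em 590 and 665 nm.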

[18] = molecular target: Transient receptor potential cation channel subfamily V member 1 (Homo sapiens) (UniProt Q8NER1); assay: HTS Assay for Compounds that Act as Enhancers of the Vanilloid Receptor 1 (AID 488979)
Outline: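 Calcium influx kinetics via Fluo-8 (480/520 nm) in TRPV1-expressing cells, 2000/well cultured overnight at 35.5C. Compound-alone read 3 min (agonist phase), followed by EC20 capsaicin challenge for 2 min (enhancer phase).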

[19] = molecular target: Thyrotropin receptor (Homo sapiens) (UniProt P16473); assay: qHTS Assay for Antagonists of the Thyroid Stimulating Hormone Receptor (AID 488980); further: series mostly up to about 58 µM
Outline: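 Readout is cAMP by HTRF competition between cellular cAMP and cAMP-d2 for a cryptate-labelled antibody. Antagonism was assessed in TSHR-transfected HEK293 cells stimulated with 4 nM TSH (EC80, final) in the presence of RO 20-1724.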

[20] = molecular target: D(1A) dopamine receptor (Homo sapiens) (UniProt P21728); assay: HTS Assay for Allosteric Agonists of the Human D1 Dopamine Receptor: Primary Screen for Agonists (AID 488981)
Outline: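 Calcium flux in an inducible, force-coupled HEK293 Trex D1 line (overnight at 30 C): agonist mode is the 180 s kinetic read after compound; potentiator mode is the following 180 s read after dopamine at EC20.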

Measured: Potency

Chain of Flap endonuclease 1 (Homo sapiens) (P39748 whole entry, looked up): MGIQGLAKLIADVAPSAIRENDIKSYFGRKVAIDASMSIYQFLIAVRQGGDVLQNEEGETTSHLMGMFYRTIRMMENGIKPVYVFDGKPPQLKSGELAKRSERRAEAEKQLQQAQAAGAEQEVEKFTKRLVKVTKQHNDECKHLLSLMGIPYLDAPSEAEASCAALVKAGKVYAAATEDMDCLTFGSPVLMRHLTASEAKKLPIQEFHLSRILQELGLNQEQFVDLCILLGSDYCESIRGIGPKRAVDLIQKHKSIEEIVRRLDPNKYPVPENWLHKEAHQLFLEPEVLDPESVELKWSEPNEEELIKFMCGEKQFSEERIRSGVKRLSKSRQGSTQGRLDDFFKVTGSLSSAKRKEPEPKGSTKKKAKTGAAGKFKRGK
Chain of ATP-dependent 6-phosphofructokinase (Trypanosoma brucei brucei) (O15648 whole entry, looked up): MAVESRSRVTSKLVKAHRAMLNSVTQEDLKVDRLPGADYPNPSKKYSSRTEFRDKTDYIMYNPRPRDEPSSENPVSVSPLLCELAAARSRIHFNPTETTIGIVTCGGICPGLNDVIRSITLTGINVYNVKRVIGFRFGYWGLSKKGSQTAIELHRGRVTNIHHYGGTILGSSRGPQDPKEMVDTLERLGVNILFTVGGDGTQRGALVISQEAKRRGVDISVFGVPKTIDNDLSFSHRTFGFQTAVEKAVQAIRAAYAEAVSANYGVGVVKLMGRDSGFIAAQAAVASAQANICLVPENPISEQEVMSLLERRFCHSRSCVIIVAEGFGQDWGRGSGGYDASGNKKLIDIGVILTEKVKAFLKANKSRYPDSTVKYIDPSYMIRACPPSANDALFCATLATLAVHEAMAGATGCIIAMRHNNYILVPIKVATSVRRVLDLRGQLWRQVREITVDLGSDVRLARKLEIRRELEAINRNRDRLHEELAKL
Chain of Thyrotropin receptor (Homo sapiens) (P16473 whole entry, looked up): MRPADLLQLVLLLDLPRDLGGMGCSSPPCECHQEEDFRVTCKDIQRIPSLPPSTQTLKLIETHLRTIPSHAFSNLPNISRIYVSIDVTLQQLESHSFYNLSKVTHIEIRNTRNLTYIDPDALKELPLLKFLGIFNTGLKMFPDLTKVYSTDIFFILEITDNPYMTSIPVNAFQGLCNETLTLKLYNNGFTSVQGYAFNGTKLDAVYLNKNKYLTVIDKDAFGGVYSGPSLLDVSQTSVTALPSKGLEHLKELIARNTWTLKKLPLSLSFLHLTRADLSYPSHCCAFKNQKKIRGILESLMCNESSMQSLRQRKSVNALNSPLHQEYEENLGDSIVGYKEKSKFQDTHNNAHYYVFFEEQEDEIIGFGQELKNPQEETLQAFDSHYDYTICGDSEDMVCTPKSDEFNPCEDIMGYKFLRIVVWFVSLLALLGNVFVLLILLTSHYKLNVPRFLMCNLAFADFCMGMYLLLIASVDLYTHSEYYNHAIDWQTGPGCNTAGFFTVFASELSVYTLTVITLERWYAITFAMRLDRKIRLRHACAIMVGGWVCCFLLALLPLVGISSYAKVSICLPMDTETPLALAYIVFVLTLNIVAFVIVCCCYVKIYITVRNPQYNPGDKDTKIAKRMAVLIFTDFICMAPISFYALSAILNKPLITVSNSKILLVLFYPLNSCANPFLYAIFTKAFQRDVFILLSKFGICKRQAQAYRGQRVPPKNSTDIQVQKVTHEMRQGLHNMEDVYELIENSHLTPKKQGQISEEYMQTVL
Chain of DNA polymerase III PolC-type (Bacillus subtilis (strain 168)) (P13267 whole entry, looked up): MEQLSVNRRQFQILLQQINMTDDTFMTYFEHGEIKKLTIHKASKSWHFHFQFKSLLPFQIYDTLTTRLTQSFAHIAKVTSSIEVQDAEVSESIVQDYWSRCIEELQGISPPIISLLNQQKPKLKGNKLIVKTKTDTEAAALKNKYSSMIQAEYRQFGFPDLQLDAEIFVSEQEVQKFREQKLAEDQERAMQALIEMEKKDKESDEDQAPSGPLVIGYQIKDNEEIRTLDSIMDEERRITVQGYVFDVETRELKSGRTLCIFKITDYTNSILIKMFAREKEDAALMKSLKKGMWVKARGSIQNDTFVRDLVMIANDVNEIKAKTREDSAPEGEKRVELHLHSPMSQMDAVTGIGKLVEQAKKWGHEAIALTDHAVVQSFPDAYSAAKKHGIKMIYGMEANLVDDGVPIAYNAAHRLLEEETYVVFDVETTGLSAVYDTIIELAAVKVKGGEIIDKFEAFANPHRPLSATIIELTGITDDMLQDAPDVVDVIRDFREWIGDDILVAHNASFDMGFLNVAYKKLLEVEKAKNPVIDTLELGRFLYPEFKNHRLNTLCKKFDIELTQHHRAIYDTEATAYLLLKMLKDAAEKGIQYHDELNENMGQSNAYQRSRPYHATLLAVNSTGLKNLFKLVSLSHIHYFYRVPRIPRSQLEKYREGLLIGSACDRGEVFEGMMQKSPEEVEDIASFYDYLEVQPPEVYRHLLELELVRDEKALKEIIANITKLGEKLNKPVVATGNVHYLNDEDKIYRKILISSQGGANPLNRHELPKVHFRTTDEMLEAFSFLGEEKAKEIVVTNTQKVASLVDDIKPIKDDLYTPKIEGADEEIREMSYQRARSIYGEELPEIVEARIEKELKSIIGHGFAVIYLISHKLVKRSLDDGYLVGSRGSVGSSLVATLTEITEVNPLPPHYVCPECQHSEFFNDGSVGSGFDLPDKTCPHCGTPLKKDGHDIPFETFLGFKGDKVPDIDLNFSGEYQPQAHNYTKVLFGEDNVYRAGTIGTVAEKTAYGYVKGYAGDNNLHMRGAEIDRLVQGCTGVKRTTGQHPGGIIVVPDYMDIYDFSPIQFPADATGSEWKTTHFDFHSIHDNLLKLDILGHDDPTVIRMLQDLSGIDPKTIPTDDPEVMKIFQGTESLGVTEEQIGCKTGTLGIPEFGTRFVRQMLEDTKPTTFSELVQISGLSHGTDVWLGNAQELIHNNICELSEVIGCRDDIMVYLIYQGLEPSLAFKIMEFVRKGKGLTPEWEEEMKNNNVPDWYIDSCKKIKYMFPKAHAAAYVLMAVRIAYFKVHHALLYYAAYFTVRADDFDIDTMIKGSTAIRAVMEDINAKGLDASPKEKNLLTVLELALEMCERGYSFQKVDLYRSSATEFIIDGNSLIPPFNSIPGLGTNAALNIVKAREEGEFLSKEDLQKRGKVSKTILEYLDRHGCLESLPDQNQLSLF
Chain of Chromobox protein homolog 1 (Homo sapiens) (P83916 whole entry, looked up): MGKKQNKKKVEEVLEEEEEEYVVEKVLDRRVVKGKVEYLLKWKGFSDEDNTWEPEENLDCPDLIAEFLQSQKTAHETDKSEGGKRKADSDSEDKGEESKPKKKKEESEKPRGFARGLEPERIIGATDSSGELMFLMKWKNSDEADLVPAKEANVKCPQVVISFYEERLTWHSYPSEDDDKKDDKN
Chain of Methanococcus maripaludis chaperonin (MmCpn) (Q6LX38 1-543): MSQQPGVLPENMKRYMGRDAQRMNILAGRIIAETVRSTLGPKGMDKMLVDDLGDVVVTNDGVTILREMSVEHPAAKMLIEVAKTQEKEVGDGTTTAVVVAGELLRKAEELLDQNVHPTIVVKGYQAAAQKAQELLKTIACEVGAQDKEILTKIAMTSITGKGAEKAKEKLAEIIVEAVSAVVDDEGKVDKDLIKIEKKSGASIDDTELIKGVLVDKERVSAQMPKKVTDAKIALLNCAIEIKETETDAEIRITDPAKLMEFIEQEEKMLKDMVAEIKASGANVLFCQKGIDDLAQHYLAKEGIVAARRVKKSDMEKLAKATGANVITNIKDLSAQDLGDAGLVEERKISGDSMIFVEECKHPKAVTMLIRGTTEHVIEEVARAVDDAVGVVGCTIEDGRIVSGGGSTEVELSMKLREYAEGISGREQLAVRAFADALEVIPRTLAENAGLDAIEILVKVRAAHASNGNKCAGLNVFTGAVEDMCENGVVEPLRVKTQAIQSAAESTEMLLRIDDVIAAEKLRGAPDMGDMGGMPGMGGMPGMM
Chain of D(1A) dopamine receptor (Homo sapiens) (P21728 whole entry, looked up): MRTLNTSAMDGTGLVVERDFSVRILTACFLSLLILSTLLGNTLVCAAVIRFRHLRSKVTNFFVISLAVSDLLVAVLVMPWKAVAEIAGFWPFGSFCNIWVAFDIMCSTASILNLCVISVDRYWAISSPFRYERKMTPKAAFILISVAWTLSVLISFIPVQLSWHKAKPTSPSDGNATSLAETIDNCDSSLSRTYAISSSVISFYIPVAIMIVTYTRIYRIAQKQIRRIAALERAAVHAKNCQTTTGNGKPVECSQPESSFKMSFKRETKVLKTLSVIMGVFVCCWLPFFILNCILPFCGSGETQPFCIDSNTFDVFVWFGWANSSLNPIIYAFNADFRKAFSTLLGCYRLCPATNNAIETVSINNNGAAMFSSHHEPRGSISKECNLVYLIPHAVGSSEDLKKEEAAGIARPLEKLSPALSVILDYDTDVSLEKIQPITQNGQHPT
Chain of Thioredoxin reductase 1, cytoplasmic (Rattus norvegicus) (O89049 whole entry, looked up): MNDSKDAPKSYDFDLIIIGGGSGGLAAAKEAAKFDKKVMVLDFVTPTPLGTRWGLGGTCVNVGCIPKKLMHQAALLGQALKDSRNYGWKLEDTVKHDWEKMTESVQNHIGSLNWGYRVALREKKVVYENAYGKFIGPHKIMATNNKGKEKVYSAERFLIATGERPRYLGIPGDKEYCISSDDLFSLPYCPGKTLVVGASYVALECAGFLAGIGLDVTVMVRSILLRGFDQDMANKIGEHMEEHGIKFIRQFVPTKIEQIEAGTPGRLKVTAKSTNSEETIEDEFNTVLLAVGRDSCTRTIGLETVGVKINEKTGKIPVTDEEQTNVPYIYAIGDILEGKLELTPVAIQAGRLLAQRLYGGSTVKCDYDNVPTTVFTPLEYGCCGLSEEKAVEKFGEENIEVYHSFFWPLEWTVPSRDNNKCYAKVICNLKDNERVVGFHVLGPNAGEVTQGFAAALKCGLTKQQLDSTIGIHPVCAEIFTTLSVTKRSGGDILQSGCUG

NC(=O)c1cc(N2CC2)c([N+](=O)[O-])cc1[N+](=O)[O-]
inactive: all assays above

CCN(CCCl)Cc1ccccc1Br
not listed: [13] | [14]
inactive: all other assays above

CCOC(=O)c1ncn2c1[C@@H]1CCCN1C(=O)c1cc(OC)ccc1-2
inactive: all assays above

CN1CCC(c2c[nH]c3ccc(O)cc23)CC1
not listed: [10]
inactive: all other assays above

Clc1ccc(N2CC3CCC(C2)N3)nn1
inactive: all assays above

NCCc1ccc(S(=O)(=O)F)cc1
not listed: [20]
inactive: all other assays above

NC(N)=NOCC[C@H](N)C(=O)O
not listed: [16] | [20]
inactive: all other assays above
